The molecules below were run on HCC1569 (assay: H1.0 immunofluorescence intensity relative to DMSO (% of DMSO); higher = stronger H1.0 induction, active = 140 or more). Details: concentration: 10 µM; 24 h.
How it was run: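 Compounds were applied at 10 µM for 24 h at 37 °C, in triplicate, to HCC1569 and TDF cells. The cells were then fixed and stained for H1.0, and nuclei were counterstained with DAPI. Nuclear H1.0 intensity or cell number is reported relative to the plate control as a percent, taking the median of replicates. Smoothing for positional effects was applied to HCC1569 values only.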
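Further: TDF is a line of transformed human dermal fibroblasts of mesenchymal origin.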

H1.0 immunofluorescence intensity, inactive:
C=CCn1c(=O)c2c(nc(-c3ccc(S(=O)(=O)O)cc3)n2C)n(C)c1=O [1-Allyl-3,7-dimethyl-8-p-sulfophenylxanthine] 105, C[N+](C)(C)CCCCCC[N+](C)(C)C.[Cl-].[Cl-] [Hexamethonium dichloride] 87.7, COc1ccc2c3c1OC1CC(O)C=CC31CCN(C)C2 (stereo not drawn) [Galanthamine] 94.8, CC(=O)Oc1ccccc1C(=O)O [Acetylsalicylic acid] 88.3, CCOc1cc2ncc(C#N)c(Nc3ccc(F)c(Cl)c3)c2cc1NC(=O)/C=C/CN(C)C 84.6, COC1C=COC2(C)Oc3c(C)c(O)c4c(O)c(cc(O)c4c3C2=O)NC(=O)C(C)=CC=CC(C)C(O)C(C)C(O)C(C)C(OC(C)=O)C1C (stereo not drawn) 103, CC1CN(S(=O)(=O)c2cccc3cnccc23)CCN1.Cl.Cl (stereo not drawn) 81.1, CN(C)CC(=O)Nc1ccc2[nH]c(=O)c3ccccc3c2c1.Cl.O 91.3

Source: the supplement of paper PMC7156485
